# Measured values taken from PubChem BioAssay AID624354 (Sanford-Burnham Center for Chemical Genomics, 2012).
# Among all 360,000 compounds or so, about 3,800 (1.1%) were called active. The sample holds actives, similar compounds and a random draw of the others, so the mix is not that of the screen. A number with no mark means an inactive call.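 How the source made its calls: active means compounds causing at least 50% loss of cell viability in the single-dose screen, relative to plate controls; inactive means the rest.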
# Experiment: viability loss with TRAIL in NB7+C8 cells, primary screen, TRAIL sensitizer project, cell-based, ATPlite luminescence (AID 624354)
# Conditions: at 10 µM, active compounds read high
row,SMILES,"inhibition (viability loss, TRAIL sensitization)"
1,O=C(Nc1c(Br)cc2c(c1Br)Cc1ccccc1-2)C(F)(F)F,2.23%
2,CN(C(=O)CN1C(=O)/C(=C/c2ccc(Cl)cc2)SC1=S)C1CCS(=O)(=O)C1 (stereo not drawn),10.1%
3,COc1ccc(C(=O)CCC(=O)Nc2cccnc2)c(OC)c1,7.09%
4,CC[C@H](C)[C@@H](C(=O)N1CCNCC1)n1cc([C@@H](N)Cc2ccc(O)cc2)nn1,-6.33%
5,Cc1cc(C)n2nc(C(=O)OCC(=O)N(C)CC(=O)Nc3ccc(F)cc3)nc2n1,2.14%
6,CCc1ccc(S(=O)(=O)Nc2ccc(C)c(NS(C)(=O)=O)c2)cc1,-5.21%
7,CN(CC(=O)Nc1cccc(F)c1)C(=O)C1CC(=O)N(CCc2ccccc2)C1 (stereo not drawn),0.466%
8,CCOC(=O)C1CCN(C(=O)C2CCN(S(=O)(=O)CC)CC2)CC1,-7.6%
9,Cc1ccc(C(=O)Nc2ccc(C)c(S(=O)(=O)N(C)C)c2)s1,61.7% (active)
10,CSCCC(NC(N)=O)C(=O)N(C)CC(=O)Nc1ccc(C)cc1 (stereo not drawn),-24.9%
11,N#CCCN(C(=O)Nc1ccc(Cl)c(Cl)c1)C1CCCCC1,7.87%
12,Cn1c(N)c(C(=O)COC(=O)/C=C/c2ccc(OC(F)F)cc2)c(=O)n(C)c1=O,-6.75%
13,Cc1ccc(C(=O)NNC2=Nc3cc([N+](=O)[O-])ccc3OC2)cc1,-18%
14,CCCCN(C(=O)C1=NN(c2cc(C)ccc2C)C(=O)CC1)c1c(N)n(CCC)c(=O)[nH]c1=O,-7.09%
15,Cc1ccc(-c2cc(C(=O)NCc3cn(C)nc3C)c3cc(Br)ccc3n2)cc1,12.3%
16,Cc1ccc(N/C=C/C(=O)c2ccccc2)cc1C,78.5% (active)
17,COc1ccc(C2=Nc3cc(C)ccc3OC2)cc1,58.6% (active)
18,COc1ccccc1-n1nnnc1S(=O)(=O)Cc1ccc(Cl)cc1,9%
19,CCN(C(=O)COc1ccc(C(=O)c2ccccc2)cc1)c1ccccc1,5.81%
20,Cc1cc(C)nc(NC(=O)/C=C/c2ccc(Cl)cc2)n1,2.95%
21,COc1ccc(S(=O)(=O)N2CCCC(C(=O)NCCCn3ccnc3)C2)cc1OC (stereo not drawn),-12.7%
22,Clc1ccc(-c2cc(-c3ccccn3)on2)c(Cl)c1,87.7% (active)
23,c1c2c(cc3sc(N4CCCCC4)nc13)OCCO2,76.5% (active)
24,CN1CCN(CCCNC(=O)c2ccc(/C=C3\Oc4ccccc4N(Cc4ccc(Cl)cc4)C3=O)cc2)CC1,70.5% (active)

row,SMILES,"inhibition (viability loss, TRAIL sensitization)"
1,COc1cccc(-c2nc3cc(C)ccc3o2)c1,52.6% (active)
2,CC(C#N)OC(=O)c1cccnc1SCC(=O)Nc1ccc2c(c1)OCO2 (stereo not drawn),4.56%
3,Cc1cc(OC(=O)c2ccccc2Cl)ccc1N1C(=O)CCC1=O,7.7%
4,Cc1c(C(=O)NCCN(C)C)oc2ccc(S(=O)(=O)N3CCCC3)cc12,-7.61%
5,CC(CC(=O)N1CCN(c2ccccc2)CC1)S(=O)(=O)c1ccc2c(c1)NC(=O)CS2 (stereo not drawn),23.3%
6,Cn1c(SCC(=O)Nc2ccc(Br)cc2F)nnc1-c1ccco1,-0.204%
7,Cn1cncc1C#Cc1c(-c2ccsc2)sc2ccccc12,0.155%
8,Nc1cc(C(F)(F)F)ccc1N1CCOCC1,-31.5%
9,CCCC(O)(CCC)C(=O)NN(C(=O)CCl)c1cccc(C)c1,5.97%
10,CCC(C)C(NC(=O)C1CCC(=O)N1C(=O)OCc1ccccc1)C(=O)NC(C(=O)N1CCCC1C(N)=O)C(C)CC (stereo not drawn),1.84%
11,Cc1ccc(C)c(S(=O)(=O)N2CCN(c3ncnc4sccc34)CC2)c1,66.5% (active)
12,Cc1c(Cl)c([N+](=O)[O-])nn1CC(=O)NCCCN1CCOCC1,27.8%
13,O=C(Nc1ccc(NC(=O)c2cccs2)cn1)c1ccco1,63% (active)
14,COc1ccc(CN2C(=O)CN=C2Nc2ccc(C)cc2C)cc1,-15.6%
15,C=C1C(=O)[C@]23C[C@H]1CCC2[C@@]1(C)C(C[C@@H]3O)[C@](C)(C(=O)O)CC[C@@H]1O (stereo partly drawn),25.6%
16,CC(=O)c1c(O)cc2n(c1=O)-c1ccc(Cl)cc1C2(C)C,5.66%
17,CCOc1ccc(C(CCc2ccccc2)NC(=O)c2ccc(OC)c(OC)c2)cc1OCC (stereo not drawn),30.5%
18,CNC(=O)/C(=C\C=C\c1ccccc1)NC(=O)c1ccc([N+](=O)[O-])cc1,-5.87%
19,COc1ccc(CN2C[C@H]3CON(C)[C@H]3C[C@H]2c2ccc(-c3cccc(F)c3)cc2)cc1,17%
20,CC1(C(=O)O)CCC(C(=O)Nc2ccc(Cl)c(Cl)c2)C1(C)C (stereo not drawn),-2.64%
21,COc1cccc(/C=N/Nc2cc(C)nc(-c3ccccc3O)n2)c1O,56.9% (active)
22,O=C(O)c1ccc(N/N=C/c2ccc3ncccc3c2)cc1,18.4%
23,COc1ccccc1NS(=O)(=O)N(C)C,-12.4%
24,Cc1nc(NC(=O)c2ccc3c(c2)OCCO3)ccc1Br,21.7%

row,SMILES,"inhibition (viability loss, TRAIL sensitization)"
1,Cc1sc2ncnc(N3CCC(C(=O)Nc4ccc(F)cc4Cl)CC3)c2c1C,13.1%
2,CNC(=S)N1CCC(NC(=O)C(Cc2ccc(F)cc2)NC(C)=O)CC1 (stereo not drawn),-1.63%
3,COC(=O)c1sc(NC(=O)COC(=O)C2CCC2)c(C(=O)OC)c1C,-0.357%
4,CC1(C(=O)NS(=O)(=O)c2ccccc2)CCN1C(=O)Cc1ccc(-c2ccccc2)cc1 (stereo not drawn),4.55%
5,O=C(CCCCCCCC(=O)N1CCCCC1)N1CCCCC1,1.6%
6,O=C(NCc1ccccc1)C(c1ccc(F)cc1)N1CCN(C(=O)C2CCCO2)CC1 (stereo not drawn),3.33%
7,CC(C)=NN1C(=O)c2ccccc2NC1(C)C,0.317%
8,CC(=O)c1sc(NC(=O)c2ccc(C)cc2)nc1C,68.3% (active)
9,CC(C)C(NC(=O)C1CCC(C(C)(C)C)CC1)C(=O)NCCCN1CCCCC1 (stereo not drawn),8.66%
10,N=c1c2c3c(sc2nc2n1CCCCC2)CCCC3,0.553%
11,S=c1[nH]nc(/C=C/c2ccccc2)o1,0.666%
12,Cc1cccc(-n2ncc(Cl)c(Cl)c2=O)c1,95.2% (active)
13,Cc1c(C2=CCN(S(=O)(=O)c3ccc(Cl)cc3)CC2)c2ccccc2n1C,9.41%
14,Cn1c(=O)c2c(ncn2CC(COCc2ccccc2Cl)OCc2ccccc2Cl)n(C)c1=O (stereo not drawn),-6.46%
15,O=C(/C=C/c1ccc2c(c1)OCCO2)c1ccc(O)cc1,58.1% (active)
16,Cc1ccc(C(=O)O/N=C(\N)c2ccccn2)cc1Cl,74.5% (active)
17,CCOc1ccc(/C=C(/NC(=O)c2ccccc2)C(=O)NCCC(=O)O)cc1,-4.31%
18,CC1COc2ccccc2N1C(=O)c1ccc(F)cc1 (stereo not drawn),-8.83%
19,O=C(CC(O)(C(F)(F)F)C(F)(F)F)Nc1ccc(Cl)c(Cl)c1,62.6% (active)
20,CC(C)C[C@H]1CNC(=S)N1C[C@H]1CCCN1C[C@H](Cc1ccc(O)cc1)N1C[C@H](Cc2ccc(O)cc2)N(CC2CCCCC2)C1=S,9.11%
21,C=CCc1c(C)nc2cc(-c3ccccc3)[nH]n2c1=O,30.8%
22,CC1(C)CC(N2CCN(C(c3ccccc3)c3ccccc3)CC2)=CC(=[N+]2CCCCC2)C1,53.6% (active)
23,COc1ccc(N2CCN(C(CNS(=O)(=O)c3ccc(C)cc3)c3ccccc3)CC2)cc1 (stereo not drawn),-6.83%
24,COc1ccc(OC)c(/C=N/NC(=O)c2ccc[n+](CC(=O)c3ccccc3)c2)c1,-13.4%

row,SMILES,"inhibition (viability loss, TRAIL sensitization)"
1,COCCNC(=O)c1ccccc1-c1nc(-c2ccccc2Cl)no1,4.78%
2,Cc1ccc(NC(=O)CCCNC(=O)c2ccc(Cl)cc2)cc1S(=O)(=O)N1CCOCC1,3.06%
3,O=C(O)c1ccc(N/N=C/c2cn(-c3ccccc3)nc2-c2cccs2)cc1,76.2% (active)
4,C[C@@H]1CN([C@@H](C)CO)C(=O)c2cc(NS(C)(=O)=O)ccc2O[C@@H](C)CCCCO[C@H]1CN(C)C(=O)Nc1ccc2c(c1)OCO2,-14.6%
5,O=c1c(-c2ccccc2)cnc2n1CCS2,-0.958%
6,O=C(C(Cc1ccccc1)n1cccc1)N1CCN(C2CCCCC2)CC1 (stereo not drawn),1.84%
7,C#Cc1cc(N2CCN(C(=O)c3ccoc3)CC2)n2nc(-c3cccc(Cl)c3)cc2n1,91.7% (active)
8,COC(=O)c1ccc(NCc2cc(O)ccc2O)cc1,55.3% (active)
9,COc1cccc(NC(=O)CN(C)CC(=O)c2c(N)n(Cc3ccccc3)c(=O)n(C)c2=O)c1,-2.67%
10,C#Cc1ccc(NC(=O)C2(C)CCN2C(=O)Cc2ccc(-c3ccccc3)cc2)cc1 (stereo not drawn),73.3% (active)
11,CN1CCC(OC(=O)COc2ccc(Cl)cc2Cl)CC1,-7.75%
12,CCOc1ccc(-c2ccc(SCC(=O)N3CCOCC3)nn2)cc1,50.6% (active)
13,CCCn1c(C)cc(C(=O)COC(=O)c2c(C)nn(-c3ccccc3)c2C)c1C,1.44%
14,Cn1c(NN)nc2sc3c(c2c1=O)CCC3,-10.7%
15,CCCCC(=O)Nc1ccc2c(c1)C(=O)NC2=O,8.86%
16,CN(C)NC(=O)C(NC(=O)c1ccc(N)cc1)C12CC3CC(CC(C3)C1)C2 (stereo not drawn),-0.166%
17,CN(C)C(=O)c1cccc(-c2cnc3c(NC=O)cc(-c4ccc(F)cc4)cn23)c1,16.1%
18,Cc1cc([N+](=O)[O-])ccc1NCc1cccc([N+](=O)[O-])c1,0.71%
19,Cc1ccc(S(=O)(=O)NNC(=S)NC(C)(C)C)cc1,-2.34%
20,Cc1nc2ccc(S(=O)(=O)NCC(=O)NCCN3CCCCC3C)cc2s1 (stereo not drawn),-1.47%
21,Cc1nn(CC(=O)NCCc2ccccc2)c(=O)c2cc3occc3n12,-1.06%
